Screens from PubChem.
Cruzain inh noDet – inhibitors of Trypanosoma cruzi cruzain without detergent | hit rate 2.3% among 200,000 | Potency, µM, inactives show max response, negative = inhibition, hits mostly inhibitors | purified cruzain, Z-FR-AMC fluorescence, no detergent | P25779 | AID 1476;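 note: plate controls were enzyme without inhibitor for no effect and buffer without enzyme for full effect; nearly all actives have a fitted effect of over 40% in size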
Target sequence (P25779 123-467 limits assumed): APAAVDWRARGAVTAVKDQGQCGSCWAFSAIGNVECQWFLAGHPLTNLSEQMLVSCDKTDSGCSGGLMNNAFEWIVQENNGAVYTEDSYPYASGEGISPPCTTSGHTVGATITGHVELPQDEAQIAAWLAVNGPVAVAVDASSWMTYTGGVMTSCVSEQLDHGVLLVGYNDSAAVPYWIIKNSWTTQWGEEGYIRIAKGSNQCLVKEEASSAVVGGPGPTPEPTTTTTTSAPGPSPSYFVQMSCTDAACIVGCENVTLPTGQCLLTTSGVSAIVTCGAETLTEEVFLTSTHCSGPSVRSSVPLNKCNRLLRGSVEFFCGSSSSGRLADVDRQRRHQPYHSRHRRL
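Detergent-free condition (0.00005% Triton X-100) in acetate buffer pH 5.5 with DTT. 1.5 nM enzyme and compound were pre-mixed 15 min, then 2 uM Z-FR-AMC substrate added; reaction progress from fluorescence change between first and third reads (60 s).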
Cruzain Triton – cruzain (T. cruzi) inhibition with detergent | P25779 | purified cruzain, Z-FR-AMC fluorescence, 0.01% Triton | Potency, µM, inactives show max response, negative = inhibition, most hits filed as inhibitors | hit rate 0.43% among 200,000 | AID 1478;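 note: plate controls were neutral wells for no effect and buffer without enzyme for full effect; nearly all actives have a fitted effect of over 40% in size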
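Sodium acetate buffer (100 mM, pH 5.5) containing 5 mM DTT and 0.01% Triton X-100 hosted 1.5 nM cruzain and test compound for 15 min at room temperature. Cleavage of 2 uM Z-FR-AMC was then tracked by fluorescence.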
* = called active by the depositor. Only some compounds are listed: those with a hit (about 2.6% of all), similar ones and a draw of the others. Calls come from the whole dose curve; as a rule, active = well fitted curve in the direction sought with a large enough effect; inconclusive = small, poorly fitted or top-dose-only effect, or another doubt; inactive = no such curve, though single readings can be large; an effect the other way counts as inactive or inconclusive. Potency is the fitted concentration of half-maximal effect.

`CCOc1ccc(Br)cc1S(=O)(=O)Nc1ccc(NC(=O)c2ccccc2F)cc1` gave Cruzain inh noDet 25µM* and Cruzain Triton -3%.
For CCc1ccc(Cn2nnc(C(=O)Nc3ccc(C)cc3)c2N)cc1 the results were Cruzain inh noDet inconclusive and Cruzain Triton 4%.
Screening N[C@@H](Cn1c2c(c(=O)[nH]c1=O)CCC2)C(=O)O returned Cruzain inh noDet 3% and Cruzain Triton 4%.
Screening COc1ccc(Br)c(/C=N/NC(=O)COc2ccc(-c3ccccc3)cc2)c1 returned Cruzain inh noDet 20µM* and Cruzain Triton -2%.
For COc1ccc2[nH]cc(CCNc3nc(-c4ccc(N(C)C)cc4)nc4ccccc34)c2c1 the results were Cruzain inh noDet 25µM* and Cruzain Triton -16%.
For O=c1c(-c2cc(F)cc(F)c2)nc2cnc(N3CCNCC3)nc2n1-c1ccccc1 the results were Cruzain inh noDet 16% and Cruzain Triton -18%.
`Cc1ccc(NC(=O)CSc2nnc([C@@H](N)Cc3c[nH]c4ccccc34)o2)c(C)c1` gave Cruzain inh noDet 16µM* and Cruzain Triton 18µM*.
CCn1cc(C(=O)N2CCN(c3ccccc3F)CC2)c(=O)c2cc(S(=O)(=O)N(C)C3CCCCC3)ccc21 was read as Cruzain inh noDet -8% and Cruzain Triton -3%.
For COc1ccc(-c2nc(CSc3nnc(C)n4c3cc3occc34)c(C)o2)cc1OC the results were Cruzain inh noDet 18% and Cruzain Triton -2%.
`Cc1ccc(O)c(C(=O)c2cnc3c(c2)CN(CCC(C)C)C(=O)N3)c1` gave Cruzain inh noDet 10µM* and Cruzain Triton -2%.
C=CC#CC[N+]1(CC#Cc2ccccc2)CCOCC1 was read as Cruzain inh noDet -8% and Cruzain Triton 25µM*.
Screening CCCN1Cc2cccc(C(=O)Nc3ccc(C(C)=O)cc3)c2C1=O returned Cruzain inh noDet -3% and Cruzain Triton -1%.
`O=C(CNC(=O)C1CCCCC1)OCc1cc(=O)oc2ccc3ccccc3c12` gave Cruzain inh noDet -20% and Cruzain Triton 3.2µM*.
Screening Cc1ccc(Cl)cc1-n1nnc(-c2nsc(NC(=O)c3ccccc3Cl)n2)c1C returned Cruzain inh noDet 3.2µM* and Cruzain Triton -5%.
`COc1ccc(NS(=O)(=O)c2ccc(NC(=S)NC(=O)c3ccc(Br)cc3)cc2)nn1` gave Cruzain inh noDet 2% and Cruzain Triton -7%.
Screening CC(/C=N\Nc1nnc2c(n1)[nH]c1c(C)cccc12)=C\c1ccco1 returned Cruzain inh noDet 4µM* and Cruzain Triton 2%.
Screening O=C(CSc1nc(-c2cccc(Cl)c2)nc2cc(=O)[nH]n12)Nc1ccccc1 returned Cruzain inh noDet -7% and Cruzain Triton 2%.
For CCOc1ccccc1NC(=O)Cn1cnc2sc(C)c(S(=O)(=O)N3CCC(C)CC3)c2c1=O the results were Cruzain inh noDet inconclusive and Cruzain Triton 0%.
Screening CCCCCCCCC returned Cruzain inh noDet 5% and Cruzain Triton 3%.
Screening O=C(O)c1nc(-c2ccccc2)n(-c2ccc(Cl)cc2)n1 returned Cruzain inh noDet -5% and Cruzain Triton 6%.
`O=C(CCN1CCN(c2ccccc2F)CC1)c1ccc(Br)cc1` gave Cruzain inh noDet inconclusive and Cruzain Triton 14µM*.
CCCCOC(=O)c1ccc(NC2=NS(=O)(=O)c3ccccc32)cc1 was read as Cruzain inh noDet 3% and Cruzain Triton -4%.
Cn1cc(S(=O)(=O)N2CCCCC2)cc1C(=O)N1CCN(c2ccccc2F)CC1 was read as Cruzain inh noDet 26% and Cruzain Triton -2%.
Screening CCc1cccc(-n2nnc(-c3nc(-c4cccs4)no3)c2N)c1 returned Cruzain inh noDet -2% and Cruzain Triton 0%.
Screening CNC(=O)c1cc2cccc(OC)c2oc1=O returned Cruzain inh noDet -7% and Cruzain Triton -3%.
For COc1ccc(CNC(=O)c2ccc3c(c2)CCN3S(=O)(=O)c2ccccc2)cc1 the results were Cruzain inh noDet -6% and Cruzain Triton -4%.
COc1ccccc1-c1nnc(NC(C)=O)s1 was read as Cruzain inh noDet 3% and Cruzain Triton 1%.
`CC(=O)Nc1ccc(NC(=O)C(C)OC(=O)/C=C/c2cn(-c3ccccc3)nc2-c2cccnc2)cc1` (stereo not drawn) gave Cruzain inh noDet inconclusive and Cruzain Triton -9%.
`COc1cccc(N2CCN(C(=O)c3cnn(C(C)(C)C)c3C3CCN(C(=O)OC(C)(C)C)CC3)CC2)c1` gave Cruzain inh noDet 27% and Cruzain Triton -3%.
`COc1cc(OC)c(NC(=O)N2CCc3c(sc4c3CCCC4)C2c2ccccc2)cc1Cl` (stereo not drawn) gave Cruzain inh noDet 10µM* and Cruzain Triton 0%.
`Cc1ccc(C(=O)NCC(=O)OCC(=O)c2ccc3c(c2)OCCO3)cc1C` gave Cruzain inh noDet 13µM* and Cruzain Triton 13µM*.
For CCOC(=O)c1c(C)n(-c2ccccc2)c2ccc(OC(=O)c3cc(OC)cc(OC)c3)cc12 the results were Cruzain inh noDet 8% and Cruzain Triton 0%.
`COC(=O)N[C@H](c1ccccc1)[C@@]1(C)C[C@@H]1[C@@H](C)C(=O)Nc1ccc2ccccc2c1` gave Cruzain inh noDet -1% and Cruzain Triton -1%.
O=C(c1cc2sccc2n1Cc1ccc(F)cc1)N1CCN(c2nc3ccccc3s2)CC1 was read as Cruzain inh noDet 13µM* and Cruzain Triton -2%.
For O=C(COc1ccc(Cl)cc1)Nc1nc(-c2ccc(S(=O)(=O)N3CCOCC3)cc2)cs1 the results were Cruzain inh noDet inconclusive and Cruzain Triton -2%.
`CCCN(CCC)C(=O)Cn1c(=O)n(-c2ccc(OC)cc2)c(=O)c2ccc(C(=O)NCc3ccc(C)cc3)cc21` gave Cruzain inh noDet inconclusive and Cruzain Triton -1%.
`Cc1oc(/N=C/c2ccccc2O)c(C#N)c1C` gave Cruzain inh noDet 3% and Cruzain Triton 2%.
For COCCn1c(=O)c(CCc2ccccc2)nc2cnc(Oc3ccc(OC)cc3)nc21 the results were Cruzain inh noDet 10% and Cruzain Triton -4%.
Screening O=c1cc(CN2CCN(c3ccccc3F)CC2)c2cc(O)c(-c3ccccc3)cc2o1 returned Cruzain inh noDet 7.9µM* and Cruzain Triton -3%.
`O=C(NCc1cccc(Cl)c1)c1cnc(N2CCCCC2)c2ccccc12` gave Cruzain inh noDet -13% and Cruzain Triton -19%.
For COc1cc(OC)cc(C(=O)Nc2ccc(-c3nc4cc(C(C)C)ccc4o3)cc2)c1 the results were Cruzain inh noDet 13µM* and Cruzain Triton -2%.
Screening O=C(Nc1ccc(Cl)cc1)c1ccc2c(c1)N(Cc1ccccc1)CCS2 returned Cruzain inh noDet 32µM* and Cruzain Triton -11%.
`CCCCN(CC)CCNC(=O)Cn1cnc2sc(C)c(S(=O)(=O)N3CCN(c4ccccc4OC)CC3)c2c1=O` gave Cruzain inh noDet -2% and Cruzain Triton 1%.
Screening CCCC(=O)Nc1ccc(-c2ccc(NC(=O)CCC)cc2)cc1 returned Cruzain inh noDet 13µM* and Cruzain Triton -1%.
COC(=O)C(O)C1C(C)(C)C(OC(C)=O)C2CC3=C4CC(=O)OC(c5ccoc5)[C@]4(C)CCC3[C@@]1(C)C2=O (stereo partly drawn) was read as Cruzain inh noDet 0% and Cruzain Triton -2%.
`Cn1c(O)c(C2=c3ccccc3=NC2=O)sc1=Nc1ccc(Cl)cc1` gave Cruzain inh noDet 25µM* and Cruzain Triton -10%.
Screening O=C(NCc1ccc(Cl)cc1)c1cc(-c2ccc(F)cc2)on1 returned Cruzain inh noDet inconclusive and Cruzain Triton -2%.
`COc1ccc(C(=O)COC(=O)CCCC(=O)Nc2ccc(C(C)=O)cc2)cc1` gave Cruzain inh noDet 13% and Cruzain Triton -3%.
